Source: PubChem (National Center for Advancing Translational Sciences (NCATS))
KCNH2 3.1 inh: KCNH2 3.1 (human) potassium channel inhibition; U2OS KCNH2 3.1, thallium flux FluxOr; stronger effect = lower value; activity change, % (tested at about 1.8 µM); 0.95% of 340,000 active;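 active = maximum activity change below -70%; inconclusive = maximum activity change from -70% to -50%; inactive = maximum activity change above -50%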;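 note: thallium influx rate constant from kinetic fluorescence after stimulation buffer; % is set by controls: 0 for no effect and ±100 for the full control effect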
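FluxOr-based Tl+ influx in U2OS cells transduced with KCNH2 3.1 virus; rate constants normalized to DMSO controls.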
KCNH2 WT inh: KCNH2 (human, wildtype) channel inhibition; Q12809; U2OS, BacMam KCNH2, thallium flux FluxOr; stronger effect = lower value; activity change, % at 1.84 µM; 0.37% of 340,000 active; AID 720551;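 active = maximum activity change below -70%; inconclusive = maximum activity change between -70% and -50%; inactive = maximum activity change above -50%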; note: % is set by controls: 0 for no effect and ±100 for the full control effect
Target sequence (Q12809 whole entry, looked up): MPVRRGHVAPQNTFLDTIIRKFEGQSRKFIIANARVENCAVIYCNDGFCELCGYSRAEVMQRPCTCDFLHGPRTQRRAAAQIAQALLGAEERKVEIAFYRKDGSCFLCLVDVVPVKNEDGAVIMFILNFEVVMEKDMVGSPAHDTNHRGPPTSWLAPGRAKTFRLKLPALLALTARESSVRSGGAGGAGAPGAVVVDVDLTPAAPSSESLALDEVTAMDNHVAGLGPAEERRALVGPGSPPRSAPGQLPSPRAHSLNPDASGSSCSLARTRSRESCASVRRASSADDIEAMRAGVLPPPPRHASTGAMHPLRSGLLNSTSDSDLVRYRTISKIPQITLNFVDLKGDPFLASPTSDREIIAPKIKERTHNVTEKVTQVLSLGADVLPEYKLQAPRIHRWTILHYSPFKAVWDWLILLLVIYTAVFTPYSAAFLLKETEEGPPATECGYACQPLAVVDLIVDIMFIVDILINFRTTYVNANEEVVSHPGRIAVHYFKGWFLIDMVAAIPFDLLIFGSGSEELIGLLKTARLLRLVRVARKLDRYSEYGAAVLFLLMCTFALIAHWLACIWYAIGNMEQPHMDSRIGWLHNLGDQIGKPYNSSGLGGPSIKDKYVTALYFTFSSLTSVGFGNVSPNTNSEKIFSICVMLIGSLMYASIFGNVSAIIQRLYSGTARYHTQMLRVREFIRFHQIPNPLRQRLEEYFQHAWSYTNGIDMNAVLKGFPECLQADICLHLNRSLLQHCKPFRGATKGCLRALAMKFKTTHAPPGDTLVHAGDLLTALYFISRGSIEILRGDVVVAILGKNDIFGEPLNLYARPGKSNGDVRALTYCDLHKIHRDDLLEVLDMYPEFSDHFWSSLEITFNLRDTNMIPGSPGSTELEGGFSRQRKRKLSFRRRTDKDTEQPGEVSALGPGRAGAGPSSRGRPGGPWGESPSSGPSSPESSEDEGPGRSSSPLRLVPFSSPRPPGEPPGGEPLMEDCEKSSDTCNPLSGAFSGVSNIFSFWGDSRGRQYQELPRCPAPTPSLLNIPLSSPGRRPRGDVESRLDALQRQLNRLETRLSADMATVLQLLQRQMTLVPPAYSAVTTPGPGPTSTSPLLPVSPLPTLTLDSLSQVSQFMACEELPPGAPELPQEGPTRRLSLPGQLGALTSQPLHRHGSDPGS
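U2OS cells transduced with wild-type KCNH2 virus are loaded with FluxOr dye for 45 min, and thallium flux is measured in kinetic reads before and after stimulation buffer. Rate constants are normalized to DMSO controls.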
SW480 rereplic: inducers of DNA re-replication in SW480 colon cancer cells; SW480 DNA re-replication, Hoechst DNA content imaging, 48 h; Potency, µM (highest dose often 46.1 µM), for the others: at the top dose re-replication activation, most hits filed as activators; 1.8% of 340,000 active; AID 624297; note: potency is the fitted concentration of half-maximal effect; % of control where 0% means no effect; nearly all actives have a fitted effect of over 55% in size
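Cells (250 per well) received 23 nL compound or DMSO by pin tool and were kept 48 hr at 37 C, 5% CO2. Nuclei were then stained with Hoechst for 40 min and scanned for DNA content.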
MCF10A rerep: induces DNA re-replication in MCF 10a normal breast cells | MCF 10A DNA re-replication, Hoechst nuclear intensity, 48 h | Potency, µM (top dose mostly 46.1 µM), without a hit: top-dose activity, positive = re-replication, most hits filed as activators | 2.9% of 350,000 active; note: potency is the fitted concentration of half-maximal effect; % of control where 0% means no effect; nearly all actives have a fitted effect of over 50% in size
KB-V1 cytotox: kills drug-selected multidrug resistant KB-V1 cells; Potency, µM (doses to about 46.1 µM), usual class: cytotoxic; 3.4% of 400,000 active; KB-V1 MDR cells viability, CellTiter-Glo, 72 h; note: potency is the fitted concentration of half-maximal effect; % is set by controls: 0 for no effect and ±100 for the full control effect; nearly all actives have a fitted effect of over 60% in size
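Potencies derive from concentration-effect curves fitted to normalized luminescence (CellTiter-Glo) of KB-V1 cells treated for 72 h at 37 degrees C in phenol-red-free DMEM containing 10% FBS.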
KB-3-1 tox: KB-3-1 parental cell cytotoxicity; KB-3-1 viability, CellTiter-Glo ATP luminescence, 72 h; AID 1347075; 1.4% of 400,000 active; Potency, µM (highest dose often 46.1 µM), usual class: cytotoxic; note: potency is the fitted concentration of half-maximal effect; % is set by controls: 0 for no effect and ±100 for the full control effect; nearly all actives have a fitted effect of over 60% in size
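Screening of KB-3-1 cells (DMEM, 10% FBS, phenol-red free) ran from lowest to highest compound concentration; after 72 h at 37 °C viability was read luminescently and curves fitted.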
* = called active by the depositor; i = inactive; ? = inconclusive; / = not tested or not shown. Most compounds without a hit are left out; they make up all but 7.6% or so of the library. Unless noted, calls come from the whole dose curve; as a rule, active = well fitted curve in the direction sought with a large enough effect; inconclusive = small, poorly fitted or top-dose-only effect, or another doubt; inactive = no such curve, though single readings can be large; an effect the other way counts as inactive or inconclusive.

SMILES	KCNH2 3.1 inh	KCNH2 WT inh	SW480 rereplic	MCF10A rerep	KB-V1 cytotox	KB-3-1 tox
COCCNC(=O)c1ccc2c(c1)nc(C)n2-c1cccc(F)c1	-17.7	-20.7	4.5%	12.0%	20.6µM*	i
CCOC(=O)CSc1nnc(CNC(=O)c2cccc(C)c2)n1C	8.5	-3.2	-9.5%	?	i	i
NC(=S)N/N=C/c1cc([N+](=O)[O-])ccc1OCCOc1ccccc1	-13.5	9.8	0.7%	0.5%	i	i
CS(=O)(=O)N(CC(=O)NCCSC1CCCCC1)c1ccccc1	-23.3	-0.8	0.7%	-21.3%	?	i
O=C(C(=O)N1CCC(Cc2ccccc2)CC1)c1ccccc1Br	/	/	/	/	i	i
N[C@@H]1C(O)OC(CO)C(O)C1O (stereo partly drawn)	/	/	0.7%	-4.7%	/	/
CCOC(=O)c1ccc(NC(=O)CSc2nnc(CNC(=O)c3ccc(OC)cc3)n2CC)cc1	/	/	/	/	i	i
C=CCn1c(N)c(C(=O)NCC2CCCO2)c2nc3ccccc3nc21 (stereo not drawn)	-4.4	2.3	9.2µM*	-7.2%	?	i
COc1ccc(CSc2ccc(-c3nc4ccccn4c3NCc3ccccc3)cc2OC)cc1	-34.7	5.1	?	23.1µM*	?	?
Cc1scc(-c2n[nH]c(=S)n2C(C)c2ccccc2)c1C (stereo not drawn)	-2.1	2.0	13.4%	10.3µM*	?	?
CCOC(=O)c1cccc(NC(=O)CSc2nc3ccccc3c(=O)n2CCOC)c1	-37.4	16.9	-0.9%	25.1%	4.61µM*	i
COc1cc(NC(=O)c2ccc3c(c2)OCCO3)ccc1NC(=O)c1cccs1	3.2	3.8	-0.5%	13.9%	i	i
CC(C)(C#CC(O)(c1ccccc1)c1ccccc1)N1CCCCC1	-5.0	0.5	-2.3%	3.6%	i	i
CSC1=NC(C(Cl)(Cl)Cl)N=C(c2ccccc2)N1 (stereo not drawn)	11.0	-5.5	?	?	5.8µM*	3.26µM*
COCCCN=C1NN=C(c2cc(C)n(-c3ccccc3F)c2C)CS1	9.2	-2.8	?	?	i	7.31µM*
CC1=CC(C)(C)N(C(=O)CSc2nnc(N)s2)c2cc(C)c(C)cc21	-23.8	-21.1	-3.9%	?	11.6µM*	i
CCSc1nc2ccccc2n1C(=O)/C=C/c1ccc(OC)c(OC)c1	-7.6	3.1	5.8µM*	4.11µM*	?	?
Cc1ccc2cccc(O)c2n1	/	/	/	/	i	i
CCOC(=O)/C(=C\c1ccc(OC(F)F)cc1)C1=Nn2c(nnc2-c2ccc(Cl)cc2)SC1	-70.3*	-77.7*	16.4µM*	5.17µM*	i	?
Cc1ccc(S(=O)(=O)Cc2sc3ccccc3[n+]2C)cc1	-7.0	0.9	-2.7%	23.7%	20.6µM*	i
COc1ccc2c(c1)CCc1c(C(=O)Nc3c(C)nn(Cc4ccccc4Cl)c3C)noc1-2	/	/	/	/	i	i
O=C(COc1ccc(Cl)cc1)N1CCN(C(=O)c2cccs2)CC1	-26.7	20.0	-14.4%	-3.0%	?	i
Cc1ccc(C(=O)/C=C/Nc2cccc(O)c2)cc1	-8.9	-1.9	?	23.1µM*	i	i
Cn1c(COc2ccccc2)nnc1SCC(=O)NC1CCCC1	6.9	-0.9	-8.8%	3.8%	i	i
COc1ccccc1C(=O)NCCC(=O)N1CCN(S(=O)(=O)c2ccc(Cl)cc2)CC1	-1.0	-3.9	-23.0%	-4.4%	i	i
SMILES	KCNH2 3.1 inh	KCNH2 WT inh	SW480 rereplic	MCF10A rerep	KB-V1 cytotox	KB-3-1 tox
CC1=C(C(N)=O)C(c2ccc(Cl)c(Cl)c2)n2ncnc2N1 (stereo not drawn)	3.7	-2.4	-0.2%	4.1%	i	i
Cc1ccc(Oc2ccccc2NC(=O)CSCC(=O)Nc2cc(C)on2)cc1	-12.3	-13.8	-4.7%	?	4.61µM*	?
CN(C)CCCNC(=O)/C(=C\c1ccc(-c2ccc(Br)cc2)o1)NC(=O)c1ccccc1	-117.1*	-36.3	-125.9%	?	i	?
COC(=O)C(=Nc1ccccc1)/C(C(=O)C(=O)N(C)c1ccccc1)=C(\O)c1ccccc1	6.9	-6.2	-12.0%	-0.3%	?	i
Cc1ccc(C(=O)NC2CC(C)(C)NC(C)(C)C2)cc1	12.0	7.1	-8.3%	1.0%	i	i
O=C(NCc1ccc(OC(F)(F)F)cc1)C1CC2Cn3c(nc4ccccc43)C2N1Cc1ccccc1 (stereo not drawn)	-97.8*	-75.8*	-4.2%	8.3%	i	i
Cc1cnc(NC(=O)c2cc3c(s2)CCCC3)s1	4.7	-3.6	0.3%	?	i	20.6µM*
CCCCn1c(SCc2cccc([N+](=O)[O-])c2)nc2ccsc2c1=O	-10.5	3.5	-8.2%	16.4µM*	2.31µM*	i
CCc1ccc(NC(=O)C(C)OC(=O)c2cc(=O)[nH]c3ccc(S(=O)(=O)Nc4ccc(F)cc4)cc23)cc1 (stereo not drawn)	-3.9	-1.4	8.6%	20.6µM*	?	i
COc1ccc(C(=O)Nc2sc3c(c2C(=O)O)CC(C)(C)OC3)cc1	-2.2	-17.0	-3.8%	2.9%	?	?
O=C(CN1CCC(C(=O)c2ccc(F)cc2)CC1)Nc1ccccc1	-20.2	-3.5	0.6%	1.9%	4.61µM*	i
COc1ccc(CCC(=O)OCC(=O)Nc2c(C)nn(-c3ccccc3)c2C)cc1	29.8	-5.2	-4.4%	-7.1%	i	i
CCCn1nnc(NC(=O)c2ccccc2Br)n1	14.8	-2.3	5.17µM*	18.4µM*	i	i
COc1ccc(CCNc2oc(Cc3cccc4ccccc34)nc2C#N)cc1OC	-6.2	-2.7	0.6%	5.5%	18.4µM*	?
CCn1c(SCC(=O)Nc2oc(-c3ccccc3)c(-c3ccccc3)c2C#N)nnc1-c1ccco1	-45.5	-24.5	8.9%	?	?	i
O=C(NCC1CCN(Cc2ccccc2Cl)CC1)c1cc2ccc3cccnc3c2[nH]1	/	/	/	/	i	i
COc1ccccc1-c1c(C(F)(F)F)oc2cc(OS(C)(=O)=O)ccc2c1=O	-9.5	45.8	-4.5%	1.5%	20.6µM*	?
Cc1ccc2nc(Cl)c(C#N)cc2c1	-6.8	4.0	-0.5%	-0.2%	i	i
